Legend:
[1] = target: Death-associated protein kinase 1 (Homo sapiens) (UniProt P53355); settings: at 1 µM;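 note: each value is a mean inhibition figure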
[2] = target: T1, Serine/threonine-protein kinase DCLK2 (Homo sapiens) (UniProt Q8N568); settings: at 0.1 µM
T1 sequence (whole entry): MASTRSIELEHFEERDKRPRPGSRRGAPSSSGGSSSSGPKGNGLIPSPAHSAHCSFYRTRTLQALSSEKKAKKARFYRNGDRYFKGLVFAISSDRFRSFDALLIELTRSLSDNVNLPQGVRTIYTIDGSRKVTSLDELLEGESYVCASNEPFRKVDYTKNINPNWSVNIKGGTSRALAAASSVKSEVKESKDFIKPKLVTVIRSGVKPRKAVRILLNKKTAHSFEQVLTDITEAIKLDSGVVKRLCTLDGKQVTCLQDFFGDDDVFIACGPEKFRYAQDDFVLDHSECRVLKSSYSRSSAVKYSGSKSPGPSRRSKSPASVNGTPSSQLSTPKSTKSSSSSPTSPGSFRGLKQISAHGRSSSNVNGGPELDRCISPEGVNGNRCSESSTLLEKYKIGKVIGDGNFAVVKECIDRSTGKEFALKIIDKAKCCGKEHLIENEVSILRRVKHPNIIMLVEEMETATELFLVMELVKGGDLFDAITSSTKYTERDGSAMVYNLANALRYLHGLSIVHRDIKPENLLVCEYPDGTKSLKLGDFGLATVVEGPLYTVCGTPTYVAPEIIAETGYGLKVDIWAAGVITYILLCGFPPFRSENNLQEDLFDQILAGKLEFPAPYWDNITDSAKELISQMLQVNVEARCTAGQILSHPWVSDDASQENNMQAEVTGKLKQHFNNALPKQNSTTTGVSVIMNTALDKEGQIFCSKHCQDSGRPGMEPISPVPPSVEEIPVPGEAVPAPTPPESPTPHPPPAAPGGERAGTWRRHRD

[3] = target: T1, Serine/threonine-protein kinase DCLK2 (Homo sapiens); settings: at 1 µM
[4] = target: MAP kinase-activated protein kinase 2 (Homo sapiens) (UniProt P49137); settings: at 0.1 µM
Chain of MAP kinase-activated protein kinase 2 (Homo sapiens) (P49137 whole entry, looked up): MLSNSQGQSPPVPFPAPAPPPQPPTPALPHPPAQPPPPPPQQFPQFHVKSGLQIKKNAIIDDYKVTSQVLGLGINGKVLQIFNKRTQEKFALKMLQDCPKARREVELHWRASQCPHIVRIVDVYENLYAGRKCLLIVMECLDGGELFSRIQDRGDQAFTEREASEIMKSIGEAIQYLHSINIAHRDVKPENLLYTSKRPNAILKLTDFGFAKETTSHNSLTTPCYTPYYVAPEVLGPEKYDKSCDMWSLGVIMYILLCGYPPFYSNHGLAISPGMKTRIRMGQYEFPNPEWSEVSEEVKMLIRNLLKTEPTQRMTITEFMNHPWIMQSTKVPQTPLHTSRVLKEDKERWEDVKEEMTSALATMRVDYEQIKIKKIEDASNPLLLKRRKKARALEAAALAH

[5] = target: MAP kinase-activated protein kinase 2 (Homo sapiens) (UniProt P49137); settings: at 1 µM
[6] = target: MAP kinase-activated protein kinase 3 (Homo sapiens) (UniProt Q16644); settings: at 0.1 µM
Chain of MAP kinase-activated protein kinase 3 (Homo sapiens) (Q16644 whole entry, looked up): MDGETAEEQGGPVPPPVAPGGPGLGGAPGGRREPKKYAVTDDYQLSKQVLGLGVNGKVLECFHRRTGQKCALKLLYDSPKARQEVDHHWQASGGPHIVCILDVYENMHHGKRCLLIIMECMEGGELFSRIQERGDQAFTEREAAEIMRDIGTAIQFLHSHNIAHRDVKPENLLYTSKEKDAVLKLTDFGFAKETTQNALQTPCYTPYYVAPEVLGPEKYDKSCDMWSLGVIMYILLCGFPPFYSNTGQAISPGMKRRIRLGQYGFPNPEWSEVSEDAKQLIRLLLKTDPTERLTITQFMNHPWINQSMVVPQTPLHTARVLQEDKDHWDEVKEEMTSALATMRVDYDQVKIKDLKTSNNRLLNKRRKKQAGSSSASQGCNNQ

[7] = target: MAP kinase-activated protein kinase 3 (Homo sapiens) (UniProt Q16644); settings: at 1 µM
[8] = target: Serine/threonine-protein kinase MARK1 (Homo sapiens) (UniProt Q9P0L2); settings: at 0.1 µM
Chain of Serine/threonine-protein kinase MARK1 (Homo sapiens) (Q9P0L2 whole entry, looked up): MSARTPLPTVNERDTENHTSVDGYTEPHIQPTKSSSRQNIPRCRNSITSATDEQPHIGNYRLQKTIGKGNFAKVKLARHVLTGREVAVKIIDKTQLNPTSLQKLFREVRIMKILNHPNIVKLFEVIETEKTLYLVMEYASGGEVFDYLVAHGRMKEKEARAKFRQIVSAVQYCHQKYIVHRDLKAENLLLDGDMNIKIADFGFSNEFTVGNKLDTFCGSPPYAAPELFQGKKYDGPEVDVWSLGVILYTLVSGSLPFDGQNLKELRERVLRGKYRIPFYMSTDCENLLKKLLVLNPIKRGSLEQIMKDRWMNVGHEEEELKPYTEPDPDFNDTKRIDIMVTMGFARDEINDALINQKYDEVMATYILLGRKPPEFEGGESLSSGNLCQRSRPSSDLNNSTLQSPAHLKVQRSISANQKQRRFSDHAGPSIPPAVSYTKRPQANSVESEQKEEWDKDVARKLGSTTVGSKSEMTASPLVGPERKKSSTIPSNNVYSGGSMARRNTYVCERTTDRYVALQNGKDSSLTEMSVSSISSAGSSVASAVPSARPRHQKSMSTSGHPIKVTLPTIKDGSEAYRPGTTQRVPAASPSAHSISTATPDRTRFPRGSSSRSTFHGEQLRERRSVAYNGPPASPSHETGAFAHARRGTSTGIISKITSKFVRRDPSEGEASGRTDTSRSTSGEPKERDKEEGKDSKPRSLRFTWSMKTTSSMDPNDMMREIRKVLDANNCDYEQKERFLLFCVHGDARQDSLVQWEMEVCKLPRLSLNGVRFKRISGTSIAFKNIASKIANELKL

[9] = target: Serine/threonine-protein kinase MARK1 (Homo sapiens) (UniProt Q9P0L2); settings: at 1 µM
[10] = target: MAP/microtubule affinity-regulating kinase 3 (Homo sapiens) (UniProt P27448); settings: at 0.1 µM
Chain of MAP/microtubule affinity-regulating kinase 3 (Homo sapiens) (P27448 whole entry, looked up): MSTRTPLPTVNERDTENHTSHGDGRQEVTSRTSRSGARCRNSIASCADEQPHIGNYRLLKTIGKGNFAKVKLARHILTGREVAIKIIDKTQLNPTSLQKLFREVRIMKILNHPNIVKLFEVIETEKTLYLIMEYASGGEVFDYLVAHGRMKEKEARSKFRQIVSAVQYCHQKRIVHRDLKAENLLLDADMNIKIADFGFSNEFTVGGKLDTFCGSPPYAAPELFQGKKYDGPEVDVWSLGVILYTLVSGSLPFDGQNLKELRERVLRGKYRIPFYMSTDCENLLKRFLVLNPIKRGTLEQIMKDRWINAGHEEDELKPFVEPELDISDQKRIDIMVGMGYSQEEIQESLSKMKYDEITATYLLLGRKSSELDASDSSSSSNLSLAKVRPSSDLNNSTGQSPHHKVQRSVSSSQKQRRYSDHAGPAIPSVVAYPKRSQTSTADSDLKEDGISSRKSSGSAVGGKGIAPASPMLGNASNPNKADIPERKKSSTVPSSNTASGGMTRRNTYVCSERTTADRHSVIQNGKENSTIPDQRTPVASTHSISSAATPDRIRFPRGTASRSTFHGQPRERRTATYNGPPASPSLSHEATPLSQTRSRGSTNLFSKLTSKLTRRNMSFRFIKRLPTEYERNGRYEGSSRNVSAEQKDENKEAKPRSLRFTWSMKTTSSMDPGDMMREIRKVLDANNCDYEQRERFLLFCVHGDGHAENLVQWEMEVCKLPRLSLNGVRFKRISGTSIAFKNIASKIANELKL

[11] = target: MAP/microtubule affinity-regulating kinase 3 (Homo sapiens) (UniProt P27448); settings: at 1 µM
[12] = target: T2, MAP/microtubule affinity-regulating kinase 4 (Homo sapiens) (UniProt Q96L34); settings: at 0.1 µM
T2 sequence (whole entry): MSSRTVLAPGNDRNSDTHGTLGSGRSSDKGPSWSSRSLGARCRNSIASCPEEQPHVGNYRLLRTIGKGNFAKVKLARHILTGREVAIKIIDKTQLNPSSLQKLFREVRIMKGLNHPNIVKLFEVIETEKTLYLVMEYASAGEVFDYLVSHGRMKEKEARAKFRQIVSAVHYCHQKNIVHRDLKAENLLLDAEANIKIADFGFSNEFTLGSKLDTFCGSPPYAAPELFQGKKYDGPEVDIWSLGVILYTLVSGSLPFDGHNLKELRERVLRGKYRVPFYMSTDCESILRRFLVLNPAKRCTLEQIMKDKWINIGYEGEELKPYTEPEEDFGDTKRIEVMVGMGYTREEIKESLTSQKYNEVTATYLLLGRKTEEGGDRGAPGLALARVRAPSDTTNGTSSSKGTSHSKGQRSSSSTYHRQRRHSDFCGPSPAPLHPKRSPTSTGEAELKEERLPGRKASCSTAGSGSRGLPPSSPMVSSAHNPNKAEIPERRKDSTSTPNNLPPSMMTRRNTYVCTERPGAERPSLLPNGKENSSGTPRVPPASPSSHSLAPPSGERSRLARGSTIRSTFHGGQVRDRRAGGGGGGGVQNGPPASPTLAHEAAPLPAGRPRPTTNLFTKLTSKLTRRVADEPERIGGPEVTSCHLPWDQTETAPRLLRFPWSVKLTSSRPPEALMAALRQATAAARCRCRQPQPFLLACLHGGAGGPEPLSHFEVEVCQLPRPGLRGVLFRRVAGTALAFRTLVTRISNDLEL

[13] = target: T2, MAP/microtubule affinity-regulating kinase 4 (Homo sapiens); settings: at 1 µM
[14] = target: Maternal embryonic leucine zipper kinase (Homo sapiens) (UniProt Q14680); settings: at 0.1 µM
[15] = target: Maternal embryonic leucine zipper kinase (Homo sapiens) (UniProt Q14680); settings: at 1 µM
[16] = target: MAP kinase-interacting serine/threonine-protein kinase 1 (Homo sapiens) (UniProt Q9BUB5); settings: at 0.1 µM
Chain of MAP kinase-interacting serine/threonine-protein kinase 1 (Homo sapiens) (Q9BUB5 whole entry, looked up): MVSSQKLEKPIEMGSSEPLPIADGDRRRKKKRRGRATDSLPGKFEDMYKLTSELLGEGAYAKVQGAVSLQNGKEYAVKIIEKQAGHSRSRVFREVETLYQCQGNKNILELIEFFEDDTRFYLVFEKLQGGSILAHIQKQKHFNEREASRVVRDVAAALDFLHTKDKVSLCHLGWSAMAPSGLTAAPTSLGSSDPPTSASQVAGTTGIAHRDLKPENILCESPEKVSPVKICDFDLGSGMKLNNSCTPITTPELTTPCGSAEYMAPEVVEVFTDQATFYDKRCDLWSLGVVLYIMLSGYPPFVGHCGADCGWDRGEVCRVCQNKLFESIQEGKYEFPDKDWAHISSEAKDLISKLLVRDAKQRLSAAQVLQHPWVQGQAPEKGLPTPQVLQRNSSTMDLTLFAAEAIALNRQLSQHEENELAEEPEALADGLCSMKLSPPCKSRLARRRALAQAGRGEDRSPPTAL

[17] = target: MAP kinase-interacting serine/threonine-protein kinase 1 (Homo sapiens) (UniProt Q9BUB5); settings: at 1 µM
[18] = target: MAP kinase-interacting serine/threonine-protein kinase 2 (Homo sapiens) (UniProt Q9HBH9); settings: at 0.1 µM
[19] = target: MAP kinase-interacting serine/threonine-protein kinase 2 (Homo sapiens) (UniProt Q9HBH9); settings: at 1 µM
[20] = target: Serine/threonine-protein kinase MARK2 (Homo sapiens) (UniProt Q7KZI7); settings: at 0.1 µM;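 note: mean percent inhibition of PAR-1Balpha kinase activity, reported from the GSK PKIS screen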
Chain of Serine/threonine-protein kinase MARK2 (Homo sapiens) (Q7KZI7 whole entry): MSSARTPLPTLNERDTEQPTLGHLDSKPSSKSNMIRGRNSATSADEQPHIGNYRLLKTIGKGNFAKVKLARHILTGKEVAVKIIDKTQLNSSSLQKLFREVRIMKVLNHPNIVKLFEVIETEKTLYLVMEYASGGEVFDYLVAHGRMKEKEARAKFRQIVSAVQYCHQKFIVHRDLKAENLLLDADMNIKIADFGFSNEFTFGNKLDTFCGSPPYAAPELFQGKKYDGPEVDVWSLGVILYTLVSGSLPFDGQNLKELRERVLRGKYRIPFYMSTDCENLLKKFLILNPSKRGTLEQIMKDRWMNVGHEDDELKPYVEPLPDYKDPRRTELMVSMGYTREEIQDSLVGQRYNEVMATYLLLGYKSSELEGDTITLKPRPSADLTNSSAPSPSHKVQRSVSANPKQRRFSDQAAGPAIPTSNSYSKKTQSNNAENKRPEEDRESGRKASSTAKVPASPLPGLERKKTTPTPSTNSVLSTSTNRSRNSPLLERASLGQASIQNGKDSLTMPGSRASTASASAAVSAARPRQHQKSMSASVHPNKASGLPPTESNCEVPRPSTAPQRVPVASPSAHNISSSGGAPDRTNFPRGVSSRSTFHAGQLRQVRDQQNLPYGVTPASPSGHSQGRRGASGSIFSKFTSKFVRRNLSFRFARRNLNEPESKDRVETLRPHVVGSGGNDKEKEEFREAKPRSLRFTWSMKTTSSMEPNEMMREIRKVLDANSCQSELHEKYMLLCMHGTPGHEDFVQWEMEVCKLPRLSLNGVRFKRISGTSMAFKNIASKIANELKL

Chain of Death-associated protein kinase 1 (Homo sapiens) (P53355 whole entry, looked up): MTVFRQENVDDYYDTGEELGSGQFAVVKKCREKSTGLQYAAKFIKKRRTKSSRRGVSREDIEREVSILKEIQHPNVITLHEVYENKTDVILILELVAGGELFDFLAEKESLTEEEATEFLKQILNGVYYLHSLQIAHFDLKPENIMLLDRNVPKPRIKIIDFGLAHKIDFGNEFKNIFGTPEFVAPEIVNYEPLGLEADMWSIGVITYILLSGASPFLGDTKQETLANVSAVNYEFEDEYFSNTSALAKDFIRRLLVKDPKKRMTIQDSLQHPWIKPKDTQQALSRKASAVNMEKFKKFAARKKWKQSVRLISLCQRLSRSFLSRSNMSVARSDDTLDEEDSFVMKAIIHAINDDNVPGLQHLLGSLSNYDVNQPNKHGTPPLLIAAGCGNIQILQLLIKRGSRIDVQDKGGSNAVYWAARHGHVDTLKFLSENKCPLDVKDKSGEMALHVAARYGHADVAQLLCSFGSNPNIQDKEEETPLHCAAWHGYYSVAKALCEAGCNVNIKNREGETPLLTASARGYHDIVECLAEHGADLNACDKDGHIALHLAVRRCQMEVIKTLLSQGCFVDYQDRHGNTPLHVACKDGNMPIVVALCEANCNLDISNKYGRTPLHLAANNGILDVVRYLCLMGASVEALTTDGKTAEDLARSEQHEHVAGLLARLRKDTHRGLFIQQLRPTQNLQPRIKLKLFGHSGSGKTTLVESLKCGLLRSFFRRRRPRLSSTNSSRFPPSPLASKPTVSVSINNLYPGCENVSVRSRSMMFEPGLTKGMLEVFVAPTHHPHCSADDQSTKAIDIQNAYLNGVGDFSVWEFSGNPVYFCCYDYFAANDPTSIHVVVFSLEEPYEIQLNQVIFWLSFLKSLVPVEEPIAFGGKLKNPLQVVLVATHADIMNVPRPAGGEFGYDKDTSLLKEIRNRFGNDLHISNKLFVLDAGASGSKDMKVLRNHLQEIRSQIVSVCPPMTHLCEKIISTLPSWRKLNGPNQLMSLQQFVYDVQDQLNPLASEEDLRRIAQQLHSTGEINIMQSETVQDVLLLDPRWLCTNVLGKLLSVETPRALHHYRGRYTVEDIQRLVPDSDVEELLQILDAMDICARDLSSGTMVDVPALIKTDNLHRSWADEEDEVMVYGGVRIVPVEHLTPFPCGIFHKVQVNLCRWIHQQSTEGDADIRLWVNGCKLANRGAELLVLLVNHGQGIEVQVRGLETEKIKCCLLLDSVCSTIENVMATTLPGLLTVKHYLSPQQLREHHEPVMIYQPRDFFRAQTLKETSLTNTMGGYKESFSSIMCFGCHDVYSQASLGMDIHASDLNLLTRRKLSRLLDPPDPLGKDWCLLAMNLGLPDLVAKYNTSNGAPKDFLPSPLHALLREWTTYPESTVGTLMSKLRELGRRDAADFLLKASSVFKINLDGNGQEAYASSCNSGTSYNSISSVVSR

| SMILES | inhibition [1] [%] | inhibition [2] [%] | inhibition [3] [%] | inhibition [4] [%] | inhibition [5] [%] | inhibition [6] [%] | inhibition [7] [%] | inhibition [8] [%] | inhibition [9] [%] | inhibition [10] [%] | inhibition [11] [%] | inhibition [12] [%] | inhibition [13] [%] | inhibition [14] [%] | inhibition [15] [%] | inhibition [16] [%] | inhibition [17] [%] | inhibition [18] [%] | inhibition [19] [%] | inhibition [20] [%] |
| --- | --- | --- | --- | --- | --- | --- | --- | --- | --- | --- | --- | --- | --- | --- | --- | --- | --- | --- | --- | --- |
| COc1cc2ncn(-c3cc(OCc4ccccc4S(C)(=O)=O)c(C#N)s3)c2cc1OC | 6.48 | 1.77 | 0.47 | 1.6 | 1.54 | 3.38 | 4.59 | 36.9 | 80 | 49.6 | 88.3 | 34.9 | 76.6 | 1.64 | 8.3 | 11.7 | 47.7 | 41.8 | 76.8 | 25.9 |
| FC(F)(F)c1ccc(-c2nn3ncccc3c2-c2ccnc(Nc3ccc4c(c3)OCCO4)n2)cc1 | 1.79 | 5.13 | 2.77 | 3.11 | 3.56 | 10.3 | 30.6 | 4.61 | 6.64 | 5.66 | 11.2 | 4.98 | 6.4 | -0.41 | -0.13 | 6.66 | 10.9 | 6.24 | 9.7 | 6.43 |
| COC(=O)c1cncc(/C=C/c2c(C)cc(O)cc2C)c1 | 5.55 | 1.84 | 1.18 | 1.83 | 2.28 | 2.97 | 3.34 | 2.55 | 2.79 | 2.68 | 2.01 | 0.01 | 0.82 | 2.47 | 5.13 | 4.41 | 25.6 | 3.34 | 16.1 | 0.36 |
| COc1cc2ncnc(Nc3ccc4c(cnn4Cc4ccccc4)c3)c2cc1OC | 8.23 | -1.15 | 0.67 | 2.78 | 4.35 | 6.95 | 9.14 | 1.12 | 3.17 | 0.1 | 2.6 | 1.05 | 3.55 | 3.54 | 8.01 | 2.44 | 18 | 0.99 | 17.1 | -0.07 |
| NS(=O)(=O)c1ccc(NC=C2C(=O)Nc3ccc4ncsc4c32)cc1 | 24.9 | 0.84 | 7.25 | 2.28 | 4.38 | 5.09 | 5.58 | 30.8 | 67.3 | 17.8 | 60.7 | 21 | 58.7 | 62.7 | 94.4 | 9.09 | 39.2 | 3.84 | 18.1 | 14 |
| Oc1cccc(-c2nc(-c3ccccc3)[nH]c2-c2ccncc2)c1 | 6.12 | 2.33 | 0.39 | 1.62 | 1.79 | 11.7 | 25.4 | 1.58 | 4.27 | 3.78 | 6.43 | 1.16 | 2.71 | 4.46 | 5.5 | 5.55 | 25.6 | 1.57 | 14.8 | -0.88 |
| CN(C)C(=O)O[C@H]1CN[C@H](C#Cc2cc3ncnc(Nc4ccc(OCc5cccc(F)c5)c(Cl)c4)c3s2)C1 | 2.24 | -0.33 | 2.04 | 1.5 | 0.84 | 2.84 | 2.58 | 2.51 | 2.11 | 2.14 | 3.81 | 1.04 | 1.72 | 1.5 | 4.17 | 2.31 | 6.43 | 1.15 | 6.67 | 0.94 |
| CCOc1nccc2c1nc(-c1nonc1N)n2CC | 3.18 | 0.43 | 1.18 | 2.38 | 2.83 | 3.14 | 2.96 | 2.58 | 9.64 | 1.53 | 9.66 | 1.03 | 5.45 | 3.16 | 5.63 | 3.48 | 9.35 | 3.06 | 6.16 | 1.34 |
| C[C@@H](Oc1cc(-n2cnc3ccc(OC[C@@H](O)CO)cc32)sc1C(N)=O)c1ccccc1Cl | -5.26 | 0.92 | -6.84 | -0.75 | -0.94 | -0.21 | -0.73 | 0.87 | 5.71 | 0.4 | 5.81 | 1.02 | 5.24 | -2.58 | 3.21 | -0.74 | 2.69 | 0.15 | 2.94 | -0.27 |
| CS(=O)(=O)Nc1cccc(-c2ccc3c(NC(=O)C4CC4)n[nH]c3c2)c1 | 3.29 | 2.43 | 1.35 | 0.07 | 0.38 | -0.07 | 0.93 | 0.98 | 3.49 | 1.49 | 6.61 | 1.87 | 3.42 | 0.93 | 4.3 | 2.34 | 13.5 | 0.41 | 3.39 | -1.45 |
| Cc1ccc(Nc2ccnc(Nc3cccc(C(N)=O)c3)n2)cc1O | 0.43 | -4.04 | 0.3 | 1.02 | 0.74 | 3.05 | 7.65 | 2.3 | 6.45 | 4.15 | 12.5 | 1.68 | 6.22 | 2.96 | 7.7 | 2.87 | 13.4 | 2.08 | 16.7 | 0.4 |
| Nc1nccc(C#Cc2cncnc2Nc2ccc(OCc3cccc(F)c3)c(Cl)c2)n1 | 5.3 | 1.36 | 0.82 | 1.66 | 1.43 | 2.38 | 4.95 | 5.72 | 10.4 | 4.09 | 11.2 | 3.04 | 7.4 | 2.92 | 5.11 | 3.59 | 14 | 2.98 | 8.39 | 1.67 |
| CCS(=O)(=O)c1ccc(OC)c(Nc2ncc(-c3cccc(OC)c3)o2)c1 | 4.19 | 0.56 | -0.14 | 0.86 | 0.67 | 1.43 | 3.53 | 1.2 | 2.37 | 3.96 | 2.05 | 0.15 | 1.64 | 2.89 | 11.4 | 4.25 | 17 | 1.44 | 10.6 | -0.52 |
